Here are results for 15 molecules from PubChem BioAssay (NCATS).

Holding throughout (assay): qHTS profiling for inhibitors of Plasmodium falciparum proliferation (AID 504749); also: nearly all actives have a fitted effect of over 60% in size
Common to all, as to settings: P. falciparum in erythrocytes, SYBR Green DNA, 72 h; series mostly up to 28.7 µM

One assay deals with CP286. In outline: (§1)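 SYBR Green fluorescence of parasite DNA, read after lysis and overnight dark incubation, measured growth over 72 h in erythrocyte culture at 0.3% parasitemia and 2.5% hematocrit. Data normalised to DMSO and 0.29 uM artemisinin, with plate-drift correction.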
Another assay concerns Dd2. The method, boiled down:
as §1

Another assay relates to ECU. In outline: as §1
Another assay relates to FAB9. In outline:
as §1

In a further assay the test system is GB4. The method, boiled down: as §1
For the next assay, the system named is CP266. The method, boiled down:
as §1

The next assay has as its system CP315. In outline:
as §1

A further assay has as its system DIV17. The method, boiled down: as §1
A further assay has as its system DIV30. The method, boiled down: as §1
Another assay relates to CP269. In outline:
as §1

Another assay deals with CP305. The method, boiled down: as §1
In a further assay the test system is CP325. In outline: as §1
The subject of the next assay is DFO2036. The method, boiled down: as §1
The subject of the next assay is CP265. In outline:
as §1

A further assay concerns CP268. In outline:
as §1

The next assay relates to CP291. The method, boiled down:
as §1

A further assay has as its system CP329. The method, boiled down: as §1
Another assay has as its system CP335. The method, boiled down:
as §1

In a further assay the test system is DIV14. In outline:
as §1

For another assay, the system named is CP297. In outline: as §1

Records with an inconclusive call do not appear. Calls of active or inactive are those of the source. Calls follow the shape of the dose curve; as a rule, active = well fitted inhibition curve with a large enough effect; inconclusive = small, poorly fitted or top-dose-only effect; inactive = flat fitted curve, though single readings scatter.
Potency is read from the fitted curve at half-maximal effect.

As for `Cc1ccc(-c2cc(C(F)(F)F)nn2-c2ccc(S(N)(=O)=O)cc2)cc1`, the results for the Potency in the assay on CP286, in the assay with ECU and in the assay on GB4 were 8.91 µM (active), 10 µM (active) and 13.5 µM (active), respectively. Besides, the Potency result with Dd2 and in the assay on FAB9 was “inactive” in each case.
As to `Nc1c2c(nc3ccccc13)CCCC2`, the Potency result in the assay on CP266, in the assay on CP315, with DIV30, with Dd2, in the assay with ECU and with FAB9 was “inactive” in each case. Besides, in the assay on DIV17, the Potency was 6.75 µM (active).
On to `CC(COc1ccccc1)N(CCCl)Cc1ccccc1` (stereo not drawn), for which the Potency result with CP266, in the assay on CP269, in the assay on CP305, in the assay with CP315, in the assay on CP325 and with DFO2036 was “inactive” in each case. Also, the Potency entry in the assay on FAB9 was “inactive”. The Potency in the assay on DIV17 was 6.01 µM (active).
As for `OCCN1CCN(CCCN2c3ccccc3Sc3ccc(C(F)(F)F)cc32)CC1`, the Potency was 11.2 µM (active) in the assay with CP265; 13.5 µM (active) with CP268; 6.01 µM (active) with CP269; 2.51 µM (active) in the assay with CP286; 8.49 µM (active) in the assay on CP291; 9.53 µM (active) in the assay with CP305. Also, the Potency in the assay on CP315 is 12 µM (active); with CP325, 6.75 µM (active); in the assay on CP329, 13.5 µM (active); in the assay with CP335, 4.26 µM (active); with DFO2036, 7.08 µM (active); in the assay on DIV14, 6.75 µM (active). For the same molecule, the Potency is 6.01 µM (active) in the assay with DIV17; 8.49 µM (active) in the assay with DIV30; 11.2 µM (active) with Dd2; 6.31 µM (active) in the assay with ECU; 6.01 µM (active) in the assay with GB4.
As for `Clc1ccccc1C(c1ccccc1)(c1ccccc1)n1ccnc1`, the Potency was 0.708 µM (active) in the assay with CP265; 2.28 µM (active) in the assay with CP268; 0.907 µM (active) in the assay on CP269; 1.58 µM (active) in the assay with CP286; 2.03 µM (active) in the assay with CP291; 0.455 µM (active) in the assay with CP297. In addition, the Potency with CP305 was 5.1 µM (active); with CP315 it was 2.03 µM (active); in the assay on CP325, 1.81 µM (active); in the assay with CP329, 2.87 µM (active); in the assay on CP335, 1.28 µM (active); in the assay with DFO2036, 0.708 µM (active). The Potency in the assay with DIV14 is 0.455 µM (active); in the assay on DIV17, 0.287 µM (active); in the assay on DIV30 it was 0.228 µM (active); with Dd2, 0.708 µM (active); in the assay with ECU it was 0.158 µM (active); in the assay with FAB9 it was 1.78 µM (active). Moreover, the Potency with GB4 was 0.809 µM (active).
Turning to `CCOC(=O)c1ncn2c1CN(C)C(=O)c1cc(F)ccc1-2`, the Potency entry with CP265, with CP268, with CP269, in the assay with CP286, in the assay with CP291 and in the assay on CP297 was “inactive” throughout. Also, the Potency entry in the assay on CP305, with CP315, in the assay on CP325, in the assay with CP329, in the assay on CP335 and in the assay with DFO2036 was “inactive” throughout. For the same molecule, the Potency entry with DIV14, in the assay on DIV17, in the assay on DIV30, with Dd2, with ECU and in the assay on FAB9 was “inactive” in each case. The Potency result in the assay on GB4 is “inactive”.
As to `O=C1c2c(O)ccc(O)c2C(=O)c2c(NCCNCCO)ccc(NCCNCCO)c21`, the Potency in the assay with CP266 was 5.1 µM (active); in the assay on CP268, 7.21 µM (active); in the assay on CP269, 7.21 µM (active); in the assay on CP286, 1.12 µM (active); in the assay on CP291, 6.42 µM (active); in the assay with CP297 it was 6.42 µM (active). Further, the Potency in the assay with CP305 was 5.1 µM (active); in the assay on CP315, 6.42 µM (active); with CP335, 2.87 µM (active); in the assay on DFO2036 it was 2.51 µM (active); in the assay on DIV14 it was 4.55 µM (active); with DIV17, 2.56 µM (active). Further, the results for the Potency in the assay on DIV30, in the assay on Dd2 and in the assay on GB4 were 5.1 µM (active), 1.58 µM (active) and 2.87 µM (active), respectively.
Take `CC1(CN2CCC(n3c(=O)[nH]c4ccccc43)CC2)OCc2ccccc2-n2cccc21` (stereo not drawn): the Potency result in the assay with CP266, with CP315, in the assay on CP325, with CP329 and in the assay on FAB9 was “inactive” each time. The Potency in the assay on DIV14 was 9.53 µM (active); with DIV17 it was 13.5 µM (active); in the assay with DIV30, 13.5 µM (active); with Dd2 it was 11.2 µM (active); in the assay on ECU it was 10 µM (active).
With `Cc1cn([C@H]2C=C[C@@H](CO)O2)c(=O)[nH]c1=O`, the Potency entry with CP265, with CP268, in the assay with CP269, in the assay on CP286, with CP291 and in the assay with CP297 was “inactive” throughout. Also, the Potency entry with CP305, with CP315, with CP325, with CP329, in the assay on CP335 and with DFO2036 was “inactive” in each case. Moreover, the Potency result with DIV14, with DIV17, in the assay with DIV30, in the assay with Dd2, in the assay with ECU and with FAB9 was “inactive” in each case. In the assay with GB4, the Potency result was “inactive”.
Consider `CN(Cc1cnc2nc(N)nc(N)c2n1)c1ccc(C(=O)N[C@@H](CCC(=O)O)C(=O)O)cc1`, for which the Potency entry with CP266, in the assay on CP268, with CP269, in the assay with CP291, with CP297 and in the assay on CP305 was “inactive” each time. The Potency entry in the assay on CP315, in the assay on CP325, with CP329 and in the assay with DIV30 was “inactive” throughout. Also, the Potency was 0.158 µM (active) with CP286, 0.112 µM (active) with ECU and 0.0316 µM (active) with FAB9.
On to `CN(C)CCOC(c1ccccc1)c1ccccc1`, for which the Potency entry in the assay with CP266, in the assay on CP269, in the assay on CP315, with CP329, in the assay with CP335 and with DFO2036 was “inactive” each time. Besides, the Potency result in the assay on ECU and in the assay on FAB9 was “inactive” throughout.
For `CN1CCC(=C2c3ccccc3CC(=O)c3sccc32)CC1`, the Potency in the assay with CP265 is 10 µM (active); in the assay with DIV14 it was 5.36 µM (active); with DIV17 it was 6.01 µM (active); in the assay with Dd2, 4.47 µM (active); with ECU, 7.08 µM (active); in the assay with FAB9 it was 6.31 µM (active). For the same molecule, in the assay on GB4, the Potency was 1.51 µM (active). Further, the Potency result in the assay on CP266, in the assay on CP286, in the assay with CP315 and in the assay on DFO2036 was “inactive” throughout.
Turning to `O=c1c(O)c(-c2ccc(O)c(O)c2)oc2cc(O)cc(O)c12`, the Potency result in the assay on CP266 and with ECU was “inactive” each time. Moreover, the Potency in the assay on CP286 is 11.2 µM (active); in the assay on DIV14 it was 15.1 µM (active); in the assay with GB4, 12 µM (active).
For the molecule `O=C(c1ccc(F)cc1)C1CCN(CCn2c(=O)[nH]c3ccccc3c2=O)CC1`, the Potency result in the assay with CP265, with CP266, in the assay on CP269, in the assay with CP297, in the assay on CP315 and in the assay on CP325 was “inactive” throughout. Besides, the Potency entry with CP329, with CP335, with DFO2036, with DIV30, with ECU and with FAB9 was “inactive” in each case. In the assay with GB4, the Potency result was “inactive”.
For `O=C(c1ccc(OCCN2CCCCC2)cc1)c1c(-c2ccc(O)cc2)sc2cc(O)ccc12`, the Potency with CP268 is 10.7 µM (active); with CP286 it was 3.55 µM (active); with CP297, 12 µM (active); with CP315 it was 19 µM (active); in the assay on CP335, 6.75 µM (active); in the assay with DIV14, 12 µM (active). The Potency in the assay with DIV17 is 15.1 µM (active); with Dd2, 14.1 µM (active); in the assay with GB4 it was 8.49 µM (active).
